In the supplement of paper PMC4466140:

The binders below were run against CaNbp2 (assay: SPOT peptide array binding signal intensity (averaged, normalized) (arbitrary units (background-subtracted, floor 0; scale differs between SH3 domains)); higher = stronger binding of the SH3 domain to the peptide).
In short: (§1)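 Cellulose membranes carried synthetic 15-mer peptides with cysteines swapped for serines. These were incubated overnight at 4°C with 10 μg/ml of GST-fused SH3 domains from four yeast species in TBS-based blocking buffer. Binding signal, detected with anti-GST antibody and quantified in Genespotter, is the normalized, background-subtracted spot intensity averaged over replicates, in arbitrary units specific to each domain.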

Row | Binder | SPOT peptide array binding signal intensity
1 | TSFKGRPKPPKTLKH | 12

These binders were tested against CaRvs167 in the same assay as above.
In short: as §1

Row | Binder | SPOT peptide array binding signal intensity
2 | TSFKGRPKPPKTLKH | 0.833

These binders were tested against CaRvs167-3 in the same assay as above.
In short: as §1

Row | Binder | SPOT peptide array binding signal intensity
3 | TSFKGRPKPPKTLKH | 1.5

What follows are binders tested against CaSho1 in the same assay as above.
In short: as §1

Row | Binder | SPOT peptide array binding signal intensity
4 | TSFKGRPKPPKTLKH | 0.5

What follows are binders tested against CaSla1-D1-D2 in the same assay as above.
In short: as §1

Row | Binder | SPOT peptide array binding signal intensity
5 | TSFKGRPKPPKTLKH | 196

What follows are binders tested against CaSla1-D3 in the same assay as above.
In short: as §1

Row | Binder | SPOT peptide array binding signal intensity
6 | TSFKGRPKPPKTLKH | ≤ 0

Each binder was assayed against ScAbp1 in the same assay as above.
In short: as §1

Row | Binder | SPOT peptide array binding signal intensity
7 | TSFKGRPKPPKTLKH | 556

Each binder was assayed against ScBbc1 in the same assay as above.
In short: as §1

Row | Binder | SPOT peptide array binding signal intensity
8 | TSFKGRPKPPKTLKH | ≤ 0

What follows are binders tested against ScBem1-D1 in the same assay as above.
In short: as §1

Row | Binder | SPOT peptide array binding signal intensity
9 | TSFKGRPKPPKTLKH | 6.5

These binders were tested against ScBzz1-D1 in the same assay as above.
In short: as §1

Row | Binder | SPOT peptide array binding signal intensity
10 | TSFKGRPKPPKTLKH | 26

Each binder was assayed against ScBzz1-D2 in the same assay as above.
In short: as §1

Row | Binder | SPOT peptide array binding signal intensity
11 | TSFKGRPKPPKTLKH | 18

The binders below were run against ScCyk3 in the same assay as above.
In short: as §1

Row | Binder | SPOT peptide array binding signal intensity
12 | TSFKGRPKPPKTLKH | ≤ 0

Each binder was assayed against ScFus1 in the same assay as above.
In short: as §1

Row | Binder | SPOT peptide array binding signal intensity
13 | TSFKGRPKPPKTLKH | ≤ 0

What follows are binders tested against ScHof1 in the same assay as above.
In short: as §1

Row | Binder | SPOT peptide array binding signal intensity
14 | TSFKGRPKPPKTLKH | 8.5

Each binder was assayed against ScHse1 in the same assay as above.
In short: as §1

Row | Binder | SPOT peptide array binding signal intensity
15 | TSFKGRPKPPKTLKH | 542

Each binder was assayed against ScLsb1 in the same assay as above.
In short: as §1

Row | Binder | SPOT peptide array binding signal intensity
16 | TSFKGRPKPPKTLKH | 4.75

Each binder was assayed against ScLsb2 in the same assay as above.
In short: as §1

Row | Binder | SPOT peptide array binding signal intensity
17 | TSFKGRPKPPKTLKH | ≤ 0

These binders were tested against ScLsb3 in the same assay as above.
In short: as §1

Row | Binder | SPOT peptide array binding signal intensity
18 | TSFKGRPKPPKTLKH | ≤ 0

Each binder was assayed against ScLsb4 in the same assay as above.
In short: as §1

Row | Binder | SPOT peptide array binding signal intensity
19 | TSFKGRPKPPKTLKH | ≤ 0

The binders below were run against ScMyo3 in the same assay as above.
In short: as §1

Row | Binder | SPOT peptide array binding signal intensity
20 | TSFKGRPKPPKTLKH | 3

What follows are binders tested against ScMyo5 in the same assay as above.
In short: as §1

Row | Binder | SPOT peptide array binding signal intensity
21 | TSFKGRPKPPKTLKH | ≤ 0

These binders were tested against ScNbp2 in the same assay as above.
In short: as §1

Row | Binder | SPOT peptide array binding signal intensity
22 | TSFKGRPKPPKTLKH | 7

The binders below were run against ScPex13 in the same assay as above.
In short: as §1

Row | Binder | SPOT peptide array binding signal intensity
23 | TSFKGRPKPPKTLKH | 1.5

Each binder was assayed against ScRvs167 in the same assay as above.
In short: as §1

Row | Binder | SPOT peptide array binding signal intensity
24 | TSFKGRPKPPKTLKH | ≤ 0

Each binder was assayed against ScSho1 in the same assay as above.
In short: as §1

Row | Binder | SPOT peptide array binding signal intensity
25 | TSFKGRPKPPKTLKH | 71

Each binder was assayed against ScSla1-D1-D2 in the same assay as above.
In short: as §1

Row | Binder | SPOT peptide array binding signal intensity
26 | TSFKGRPKPPKTLKH | 63.5

The binders below were run against ScSla1-D3 in the same assay as above.
In short: as §1

Row | Binder | SPOT peptide array binding signal intensity
27 | TSFKGRPKPPKTLKH | 7

Each binder was assayed against SpAbp1-D1 in the same assay as above.
In short: as §1

Row | Binder | SPOT peptide array binding signal intensity
28 | TSFKGRPKPPKTLKH | 174

These binders were tested against SpBbc1 in the same assay as above.
In short: as §1

Row | Binder | SPOT peptide array binding signal intensity
29 | TSFKGRPKPPKTLKH | 0.5

These binders were tested against SpBzz1-D1 in the same assay as above.
In short: as §1

Row | Binder | SPOT peptide array binding signal intensity
30 | TSFKGRPKPPKTLKH | 207

These binders were tested against SpBzz1-D2 in the same assay as above.
In short: as §1

Row | Binder | SPOT peptide array binding signal intensity
31 | TSFKGRPKPPKTLKH | ≤ 0

Each binder was assayed against SpCyk3 in the same assay as above.
In short: as §1

Row | Binder | SPOT peptide array binding signal intensity
32 | TSFKGRPKPPKTLKH | ≤ 0

These binders were tested against SpHof1 in the same assay as above.
In short: as §1

Row | Binder | SPOT peptide array binding signal intensity
33 | TSFKGRPKPPKTLKH | 27

The binders below were run against SpHof1-2 in the same assay as above.
In short: as §1

Row | Binder | SPOT peptide array binding signal intensity
34 | TSFKGRPKPPKTLKH | ≤ 0

These binders were tested against SpHof1-3 in the same assay as above.
In short: as §1

Row | Binder | SPOT peptide array binding signal intensity
35 | TSFKGRPKPPKTLKH | 183

The binders below were run against SpHse1 in the same assay as above.
In short: as §1

Row | Binder | SPOT peptide array binding signal intensity
36 | TSFKGRPKPPKTLKH | 79

These binders were tested against SpLsb1 in the same assay as above.
In short: as §1

Row | Binder | SPOT peptide array binding signal intensity
37 | TSFKGRPKPPKTLKH | 2.5

What follows are binders tested against SpLsb4 in the same assay as above.
In short: as §1

Row | Binder | SPOT peptide array binding signal intensity
38 | TSFKGRPKPPKTLKH | 12.5

What follows are binders tested against SpMyo1 in the same assay as above.
In short: as §1

Row | Binder | SPOT peptide array binding signal intensity
39 | TSFKGRPKPPKTLKH | ≤ 0

These binders were tested against SpNbp2 in the same assay as above.
In short: as §1

Row | Binder | SPOT peptide array binding signal intensity
40 | TSFKGRPKPPKTLKH | 22

These binders were tested against SpPex13 in the same assay as above.
In short: as §1

Row | Binder | SPOT peptide array binding signal intensity
41 | TSFKGRPKPPKTLKH | ≤ 0

These binders were tested against SpRvs167 in the same assay as above.
In short: as §1

Row | Binder | SPOT peptide array binding signal intensity
42 | TSFKGRPKPPKTLKH | 2

These binders were tested against SpSla1-D1-D2 in the same assay as above.
In short: as §1

Row | Binder | SPOT peptide array binding signal intensity
43 | TSFKGRPKPPKTLKH | 3

The binders below were run against SpSla1-D3 in the same assay as above.
In short: as §1

Row | Binder | SPOT peptide array binding signal intensity
44 | TSFKGRPKPPKTLKH | 2
